# Results reported in PubChem BioAssay (Tox21).
# Inconclusive results are not listed. Unmarked numbers belong to inactive results. Calls follow the shape of the dose curve; as a rule, active = well fitted cell-killing curve with a large enough effect in the repeat runs; inconclusive = weak or mixed curves, or effect the other way; inactive = flat fitted curve, though single readings scatter.
# Test: qHTS RealTime-Glo MT Cell Viability Assay in HEK293 cells - 0 hour (AID 1224880); also: top concentration of the series differs between compounds; nearly all actives have a fitted effect of over 45% in size
# Conditions: RealTime-Glo luminescence; series mostly up to 76.8 µM; activity change, negative = cytotoxicity: at the top concentration
# Description: U.S. Tox21 Program National Center for Advancing Translational Sciences [NCATS] NIH Chemical Genomics Center [NCGC] U.S. Environmental Protection Agency [EPA] National Institutes of Environmental Health Sciences [NIEHS] National Toxicology Program [NTP] U.S. Food and Drug Administration [FDA] Tox21 Assay Overview: Measure of cell viability is critical in the cell-base assay. Analysis of cell viability is necessary for the characterization of cell responses to cytotoxic drugs and environmental stress. A RealTime-Glo MT Cell Viability Assay to monitor cell viability in real time of continues cell culture during 40 hours of compound treatment was used to screen Tox21 10K library compounds in Hek293 cells. The RealTime-Glo MT Cell Viability Assay is a nonlytic, homogeneous, bioluminescent method to measure cell viability in real time using a simple, plate-based method. The assay involves adding NanoLuc luciferase and a cell-permeant prosubstrate to cells in culture. Viable cells reduce the proprietary prosubstrate to generate a substrate for NanoLuc luciferase. This substrate diffuses from cells into the surrounding culture medium, where it is rapidly used by the NanoLuc Enzyme to produce a luminescent signal. The signal correlates with the number of viable cells, making the assay well suited for cytotoxicity studies.
# Tox21 Assay Protocol Summary: The mixture of Hek293 cell suspension and reagents were dispensed at 600cells/6 ul/well in 1536-well tissue culture treated black solid bottom plates using a Multidrop dispenser. After the assay plates were incubated at a 37 C/5% CO2 incubator for 5 hours, 23 nL of compounds dissolved in DMSO, positive and negative controls was transferred to the assay plate by a pintool work station. The plates were incubated at 37 C for 40 hours. The luminescence intensity were measured at 0h, 8h, 16h, 24h, 32h and 40h time points using ViewLux plate reader during compound treatment.
# % is scaled to controls: 0 for no effect and ±100 for the full control effect.
row,SMILES,"activity change, negative = cytotoxicity"
1,COc1ccc(C(=O)N2CCCC2=O)cc1,-2.63% [at 35.3 µM]
2,COP(N)(=S)Oc1ccccc1C(=O)OC(C)C (stereo not given),1.92%
3,CCC(Cl)[N+](=O)[O-] (stereo not given),-4.33%
4,CC(Cl)(Cl)[N+](=O)[O-],2.27%
5,ClC(Br)Br,13.7%
6,Nc1c(Br)cc([N+](=O)[O-])cc1[N+](=O)[O-],9.17%
7,C#CCN1C(=O)COc2cc(F)c(N3C(=O)C4=C(CCCC4)C3=O)cc21,2.77%
8,ClCC(Cl)(Cl)Cl,4.25%
9,Cc1coc2c1CCC(C)C2 (stereo not given),-1.83%
10,C#C[C@]1(O)C=C[C@H]2[C@@H]3CCC4=CC(=O)CC[C@@H]4[C@H]3CC[C@@]21CC,0.17% [at 35.3 µM]
11,COC(=O)C1=CCCN(C)C1,4.62% [at 35.3 µM]
12,COC(=O)C(C)Oc1ccc(Oc2ccc(Cl)cc2Cl)cc1 (stereo not given),-1.31%
13,CCOP(=S)(OCC)Oc1cc(-c2ccccc2)on1,-13.2%
14,CCN(CC)c1nc(C)cc(OP(=S)(OC)OC)n1,0.364%
15,CCOC(=O)N(C)C(=O)CSP(=S)(OCC)OCC,-10.3%
16,O=C1c2ccccc2C(=O)c2ccccc21,1.83% [at 15.8 µM]
17,CCOP(=S)(OCC)Oc1ncn(-c2ccccc2)n1,9.04%
18,CC(C)CC(N(C)C)C1(c2ccc(Cl)cc2)CCC1 (stereo not given),8.5% [at 35.3 µM]
19,Cc1ccccc1CO[C@@H]1C[C@@]2(C(C)C)CC[C@]1(C)O2,0.437%
20,OCCSCSCCO,-5.48%

row,SMILES,"activity change, negative = cytotoxicity"
1,CCOP(=S)(Oc1cnc(C(C)(C)C)nc1)OC(C)C (stereo not given),2.02%
2,CC1CN1P(=O)(N1CC1C)N1CC1C (stereo not given),1.15%
3,OCCBr,-2.13%
4,Nc1n[nH]c(N)n1,12.8%
5,CN(C)CCc1ccc(O)cc1,-2.75% [at 35.3 µM]
6,CCCCOC(=O)c1ccccc1N,26.5%
7,N#Cc1ccncc1,1.13%
8,O=[N+]([O-])c1cccc(O)c1,19.5%
9,CNC(=O)N(C)c1nc2ccccc2s1,7.9%
10,CCCCCCI,-11.6%
11,C(CCOCC1CO1)COCC1CO1 (stereo not given),5.27%
12,CC(=O)CCc1ccc2c(c1)OCO2,6.49%
13,Cc1ncc(CNC(=O)N(CCCl)N=O)c(N)n1,-4.36% [at 35.3 µM]
14,CCC(C)n1c(=O)[nH]c(C)c(Br)c1=O (stereo not given),-1.1%
15,Oc1c(Cl)cccc1Cl,-1.43%
16,CC(C)NCC(O)c1ccc(N)c(C#N)c1 (stereo not given),0.423% [at 35.3 µM]
17,CCCCOC(=O)c1ccccc1C(=O)O,-3.31%
18,C[C@H]1CCC[C@H](O)CCCCCc2cc(O)cc(O)c2C(=O)O1,-14.1%
19,c1cc2c(c(N3CCNCC3)c1)OCCO2,-3.09% [at 35.3 µM]
20,CC(C=O)Cc1ccc2c(c1)OCO2 (stereo not given),-0.28%
